Measured values reported in PubChem BioAssay (NCATS).
Inconclusive results are not listed. Active and inactive are the calls of the source. Calls follow the shape of the dose curve; as a rule, active = well fitted curve in the direction sought with a large enough effect; inconclusive = small, poorly fitted or top-dose-only effect, or another doubt; inactive = no such curve, though single readings can be large; an effect the other way counts as inactive or inconclusive.

Legend:
[1] = target: Rap guanine nucleotide exchange factor 3 (Homo sapiens) (UniProt O95398); experiment: Confirmatory qHTS for antagonist of cAMP-regulated guanine nucleotide exchange factor 3 (EPAC1) (AID 1645880); also: nearly all actives have a fitted effect of over 55% in size; also: potency is read from the fitted curve at half-maximal effect
Rap guanine nucleotide exchange factor 3 (Homo sapiens), sequence (O95398 whole entry, looked up): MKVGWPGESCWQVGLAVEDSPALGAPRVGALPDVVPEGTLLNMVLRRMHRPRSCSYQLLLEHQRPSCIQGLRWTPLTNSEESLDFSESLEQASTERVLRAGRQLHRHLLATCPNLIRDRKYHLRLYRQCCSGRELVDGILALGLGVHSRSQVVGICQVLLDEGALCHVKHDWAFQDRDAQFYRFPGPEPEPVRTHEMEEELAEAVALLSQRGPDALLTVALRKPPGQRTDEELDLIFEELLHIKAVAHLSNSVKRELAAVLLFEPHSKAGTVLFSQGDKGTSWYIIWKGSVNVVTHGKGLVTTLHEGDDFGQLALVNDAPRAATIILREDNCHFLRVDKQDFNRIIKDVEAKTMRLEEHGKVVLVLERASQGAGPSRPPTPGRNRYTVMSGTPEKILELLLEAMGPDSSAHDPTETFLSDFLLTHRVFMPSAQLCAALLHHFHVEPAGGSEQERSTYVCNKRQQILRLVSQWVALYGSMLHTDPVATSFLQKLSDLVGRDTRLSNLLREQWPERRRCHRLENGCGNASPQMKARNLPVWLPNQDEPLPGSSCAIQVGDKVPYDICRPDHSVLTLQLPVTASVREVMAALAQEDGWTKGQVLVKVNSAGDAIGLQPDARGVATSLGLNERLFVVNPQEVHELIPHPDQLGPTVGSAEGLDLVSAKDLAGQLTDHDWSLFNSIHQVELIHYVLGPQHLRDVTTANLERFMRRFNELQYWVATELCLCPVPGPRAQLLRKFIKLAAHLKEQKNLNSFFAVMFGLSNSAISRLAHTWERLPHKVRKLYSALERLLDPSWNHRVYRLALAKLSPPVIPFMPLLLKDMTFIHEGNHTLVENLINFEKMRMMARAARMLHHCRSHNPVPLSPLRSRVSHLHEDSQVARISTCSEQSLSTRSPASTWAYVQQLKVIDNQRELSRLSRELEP
How it was run: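 Nucleotide exchange uses 100 nM EPAC1, 250 nM RAP1B-BODIPY-GDP and 50 uM GDP, with compounds in a concentration-titration series. After 5 min at room temperature, fluorescence (480 nm ex/540 nm em) is read every 5 min for 30 min. Data are normalized to control ATA and DMSO.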

[2] = target: Rap guanine nucleotide exchange factor 3 (Homo sapiens) (UniProt O95398); experiment: Confirmatory qHTS for agonist of cAMP-regulated guanine nucleotide exchange factor 3 (EPAC1) (AID 1645881); also: nearly all actives have a fitted effect of over 75% in size; also: potency is read from the fitted curve at half-maximal effect;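 as to activation: EPAC1 catalysed release of BODIPY-GDP from Rap1B seen as fluorescence loss; 100% = effect of cAMP agonist control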
[3] = target: Rap guanine nucleotide exchange factor 4 (Homo sapiens) (UniProt Q8WZA2); experiment: Confirmatory qHTS for agonist of cAMP-regulated guanine nucleotide exchange factor 4 (EPAC2) (AID 1645884);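 also: nucleotide exchange releases bodipy-GDP from Rap1 and this lowers its fluorescence; nearly all actives have a fitted effect of over 65% in size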; also: potency is read from the fitted curve at half-maximal effect; as to activation: % is scaled to controls: 0 for no effect and ±100 for the full control effect
Rap guanine nucleotide exchange factor 4 (Homo sapiens), sequence (Q8WZA2 whole entry, looked up): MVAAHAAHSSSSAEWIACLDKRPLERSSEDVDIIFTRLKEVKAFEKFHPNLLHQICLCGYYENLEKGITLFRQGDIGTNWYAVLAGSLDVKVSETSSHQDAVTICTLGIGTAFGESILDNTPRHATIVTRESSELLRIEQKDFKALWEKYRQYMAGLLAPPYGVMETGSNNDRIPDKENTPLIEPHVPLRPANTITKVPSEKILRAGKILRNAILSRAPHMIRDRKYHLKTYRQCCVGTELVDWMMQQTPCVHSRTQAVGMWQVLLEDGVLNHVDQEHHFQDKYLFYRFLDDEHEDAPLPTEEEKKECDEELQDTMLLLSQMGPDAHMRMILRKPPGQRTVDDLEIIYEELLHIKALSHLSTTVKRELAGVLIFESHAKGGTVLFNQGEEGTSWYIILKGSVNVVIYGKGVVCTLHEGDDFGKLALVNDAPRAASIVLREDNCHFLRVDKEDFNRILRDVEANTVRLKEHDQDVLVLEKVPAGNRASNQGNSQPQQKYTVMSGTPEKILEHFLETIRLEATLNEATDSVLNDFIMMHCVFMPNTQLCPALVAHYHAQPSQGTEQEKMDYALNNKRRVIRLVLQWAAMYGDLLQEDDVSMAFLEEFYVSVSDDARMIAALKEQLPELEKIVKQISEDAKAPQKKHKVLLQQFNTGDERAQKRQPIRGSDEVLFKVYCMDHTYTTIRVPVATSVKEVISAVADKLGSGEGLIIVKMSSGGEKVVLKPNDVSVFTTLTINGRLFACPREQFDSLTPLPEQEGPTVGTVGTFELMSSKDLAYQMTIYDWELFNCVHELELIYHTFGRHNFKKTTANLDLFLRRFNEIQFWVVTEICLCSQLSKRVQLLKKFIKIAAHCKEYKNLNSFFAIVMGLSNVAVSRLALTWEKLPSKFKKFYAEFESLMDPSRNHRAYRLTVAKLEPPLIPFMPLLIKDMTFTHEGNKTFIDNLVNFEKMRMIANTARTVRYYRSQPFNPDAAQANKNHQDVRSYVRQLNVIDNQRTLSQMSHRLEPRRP

[4] = target: Rap guanine nucleotide exchange factor 4 (Homo sapiens) (UniProt Q8WZA2); experiment: Confirmatory qHTS for antagonist of cAMP-regulated guanine nucleotide exchange factor 4 (EPAC2) (AID 1645885); also: nearly all actives have a fitted effect of over 25% in size; also: potency is read from the fitted curve at half-maximal effect; as to activity change, negative = inhibition: % is scaled to controls: 0 for no effect and ±100 for the full control effect
[5] = target: Rap guanine nucleotide exchange factor 3 (Homo sapiens) (UniProt O95398); experiment: Counterscreen qHTS for antagonist of cAMP-regulated guanine nucleotide exchange factor 3 (EPAC1) (AID 1645888);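 also: fluorescence loss as bound BODIPY-GDP is released from Rap1B; % of control where 0% means no effect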
How it was run: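 Rap1B–BODIPY-GDP (250 nM) with 50 uM GDP; compounds pin-transferred to 9.74 nM–152 uM final (activator) or from 7.32 nM upwards (inhibitor). Fluorescence Ex/Em 480/540 nm read at 5 and 30 min, then after adding cAMP or buffer, at room temperature.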

Cc1c(C(=O)NCc2ccc(F)cc2)sc(=O)n1Cc1ccccc1F
active: Potency [4] 67.5 µM
inactive: Potency [1] | Potency [2] | Potency [3] | Potency [5]

O=C(OCc1ccc([N+](=O)[O-])cc1)c1cc(=O)c2ccccc2o1
inactive: Potency [1] | Potency [2] | Potency [3] | Potency [4] | Potency [5]

O=C1NC(=Nc2ccccc2Cl)S/C1=C\c1cccc([N+](=O)[O-])c1O
inactive: Potency [2] | Potency [3] | Potency [4] | Potency [5]
active: Potency [1] 21.3 µM

COC(=O)CSc1nc2sc3c(c2c(=O)n1-c1ccc(OC)cc1)CCN(C)C3
inactive: Potency [1] | Potency [2] | Potency [3] | Potency [4] | Potency [5]

N#CC1(NC(=O)COC(=O)c2nc(Cl)c(Cl)c(N)c2Cl)CCCCC1
inactive: Potency [1] | Potency [2] | Potency [3] | Potency [4] | Potency [5]

Cc1ccc(C)c(S(=O)(=O)N2CCN(C(=O)CCCc3c[nH]c4ccccc34)CC2)c1
inactive: Potency [1] | Potency [2] | activation [3] 2.96% [at 17.1 µM, percent relative to cAMP agonist control] | Potency [4] | activity change, negative = inhibition [5] -6.79% [at 30.8 µM]

CC(=O)C[C@H]1SC[C@@H](C(C)C)N1S(=O)(=O)c1ccc(C)cc1
inactive: Potency [1] | Potency [2] | Potency [3] | Potency [4] | Potency [5]

COc1ccc(C(=O)NCC2(c3ccccc3)CCCC2)c(OC)c1
inactive: Potency [1] | Potency [2] | activation [3] -2.19% [at 17.1 µM, percent relative to cAMP agonist control] | Potency [4] | activity change, negative = inhibition [5] -13.7% [at 30.8 µM]

Cc1cc(Nc2cccc(C(F)(F)F)c2)nc2ccc(NC(=O)c3ccc(N(C)C)cc3)cc12
inactive: Potency [1] | Potency [2] | Potency [3] | Potency [4] | Potency [5]

O=C(Nc1cccs1)Nc1ccccc1Cl
inactive: Potency [1] | Potency [2] | activation [3] 6.52% [at 17.1 µM, percent relative to cAMP agonist control] | Potency [4] | activity change, negative = inhibition [5] 6.73% [at 30.8 µM]

O=C(COc1ccccc1Br)NCCC1=CCCCC1
inactive: Potency [1] | Potency [2] | activation [3] 11.2% [at 17.1 µM, percent relative to cAMP agonist control] | Potency [4] | activity change, negative = inhibition [5] -17.9% [at 30.8 µM]

CC(C)(CNC(=O)Cc1ccc(NS(=O)(=O)c2cccc(C(F)(F)F)c2)cc1)N1CCOCC1
inactive: Potency [1] | Potency [2] | activation [3] 1.17% [at 17.1 µM, percent relative to cAMP agonist control] | Potency [4] | activity change, negative = inhibition [5] 10.3% [at 30.8 µM]

Cc1cccc(C(=O)Nc2cccc(C(=O)N/N=C/c3cccc(C)n3)c2)c1
inactive: Potency [1] | Potency [2] | Potency [3] | Potency [4] | Potency [5]

CS(=O)(=O)N1N=C(c2ccco2)CC1c1ccc(Cl)cc1Cl (stereo not given)
inactive: Potency [1] | Potency [2] | activation [3] 0.361% [at 17.1 µM, percent relative to cAMP agonist control] | Potency [4] | activity change, negative = inhibition [5] 3.91% [at 30.8 µM]

Clc1ccc(NCc2nc3ccccc3n2CCOc2ccccc2)cc1
inactive: Potency [1] | Potency [2] | Potency [3] | outcome [4] inactive [at 12.7 µM] | Potency [5]

CCOC(=O)C(Cc1ccc(NC(=O)/C(=C\c2ccccc2)NC(=O)c2ccccc2)cc1)N1C(=O)c2ccccc2C1=O (stereo not given)
inactive: Potency [1] | Potency [2] | Potency [3] | Potency [4] | Potency [5]

COc1cc(/C=C2\SC(=S)N(NS(=O)(=O)c3ccccc3)C2=O)cc(OC)c1OC
inactive: Potency [2] | Potency [3] | Potency [4] | Potency [5]
active: Potency [1] 15.1 µM

O=C(/C=C/c1ccco1)NC(=S)Nc1cccc([N+](=O)[O-])c1
inactive: Potency [2] | activation [3] 7.76% [at 17.1 µM, percent relative to cAMP agonist control] | Potency [4] | activity change, negative = inhibition [5] -9.95% [at 30.8 µM]
active: Potency [1] 20 µM

O=C(CCNC(=O)c1ccccc1Cl)NCC(c1ccc(F)cc1)N1CCOCC1 (stereo not given)
inactive: Potency [1] | Potency [2] | Potency [3] | Potency [4] | Potency [5]

COc1cc(/C=C2/C(=O)NN(c3ccc(Cl)cc3)C2=O)ccc1OC(=O)c1ccco1
inactive: Potency [2] | Potency [3] | Potency [4] | Potency [5]
active: Potency [1] 47.8 µM

CC1CN(C(=O)CCC(=O)NCc2cccc(Cl)c2)c2ccccc2S1 (stereo not given)
inactive: Potency [1] | Potency [2] | Potency [3] | Potency [4] | Potency [5]

COc1cc(S(=O)(=O)Nc2ccccc2C)ccc1Cl
inactive: Potency [1] | Potency [2] | Potency [3] | Potency [4] | Potency [5]

CCn1c(C(=O)N2CCCC(C(=O)N3CCN(c4cc(C)ccc4C)CC3)C2)cc2sccc21 (stereo not given)
inactive: Potency [1] | Potency [2] | Potency [3] | outcome [4] inactive [at 12.7 µM] | Potency [5]

CC(C)c1ccc(NS(=O)(=O)c2cn(C)c(=O)n(C)c2=O)cc1
active: Potency [4] 6.01 µM
inactive: Potency [1] | Potency [2] | Potency [3] | Potency [5]

COc1ccc(N2CCN(C(c3ccccc3F)c3sc4nc(-c5ccco5)nn4c3O)CC2)cc1 (stereo not given)
inactive: Potency [1] | Potency [2] | Potency [3] | Potency [4] | Potency [5]

Cc1ccc2nc(-c3ccccc3)c(Cc3ccccn3)n2c1
inactive: Potency [1] | Potency [2] | Potency [3] | Potency [4] | Potency [5]

COc1cc(/C=C(/C#N)c2nc(-c3cc4ccccc4oc3=O)cs2)ccc1O
inactive: Potency [1] | Potency [2] | Potency [3] | outcome [4] inactive [at 12.7 µM] | Potency [5]

O=c1cc(O)c2sc3nc(-c4cccnc4)cc(C(F)(F)F)c3c2[nH]1
inactive: Potency [1] | Potency [2] | Potency [3] | Potency [4] | Potency [5]

Cc1ccc(C)n1-c1c(C(=O)NCCC(C)C)sc2ncccc12
inactive: Potency [1] | Potency [2] | Potency [3] | Potency [4] | Potency [5]

COC(=O)c1c(SC)nc2ccccc2c1OCc1cccc(C)c1
inactive: Potency [1] | Potency [2] | Potency [3] | Potency [4] | Potency [5]

N#C/C(=C/c1ccc(O)c(O)c1)c1nc2ccccc2[nH]1
active: Potency [1] 6.01 µM
inactive: Potency [2] | Potency [3] | Potency [4] | Potency [5]

Cc1ccc(-c2sc(-c3ccccc3)nc2CC(=O)Nc2ccccc2F)cc1
inactive: Potency [1] | Potency [2] | Potency [3] | Potency [4] | Potency [5]

NC(=O)C1CCN(C(=O)Nc2csc3ccccc23)CC1
inactive: Potency [1] | Potency [2] | Potency [3] | Potency [5]
active: Potency [4] 12 µM

O=C1NC(=Nc2ccccc2Cl)S/C1=C\c1cc([N+](=O)[O-])ccc1O
active: Potency [1] 53.6 µM | Potency [4] 26.9 µM
inactive: Potency [2] | Potency [3] | Potency [5]

COc1ccc(-c2onc3ccc(C(C)=O)cc23)cc1
inactive: Potency [1] | Potency [5]
active: Potency [2] 79.4 µM | Potency [3] 79.4 µM | Potency [4] 19 µM

CSc1nc2c(c(C(F)(F)F)n1)CC(C)CC2 (stereo not given)
inactive: Potency [1] | Potency [2] | Potency [3] | Potency [4] | Potency [5]

COc1cccc(OC)c1OC(=O)/C=C/c1ccc(C)o1
inactive: Potency [1] | Potency [2] | activation [3] -0.917% [at 17.1 µM, percent relative to cAMP agonist control] | Potency [4] | activity change, negative = inhibition [5] -18.3% [at 30.8 µM]

NNc1nc2c(Cl)cccc2s1
active: Potency [4] 95.3 µM
inactive: Potency [1] | Potency [2] | Potency [3] | Potency [5]

O=C(CSc1nnc(-c2cccnc2)n1CCc1ccccc1)NCc1ccccc1
inactive: Potency [1] | Potency [2] | activation [3] 4.59% [at 17.1 µM, percent relative to cAMP agonist control] | Potency [4] | activity change, negative = inhibition [5] -2.95% [at 30.8 µM]

COc1cnc(-c2ccccn2)nc1Oc1cccc(Cl)c1
inactive: Potency [1] | Potency [2] | Potency [3] | Potency [5]
active: Potency [4] 10.7 µM

COCC(=O)Oc1c(Sc2ccc(C)cc2)c(C)nn1C(C)(C)C
inactive: Potency [1] | Potency [2] | Potency [3] | Potency [4] | Potency [5]

Cc1ccccc1OCCn1cnc2c(N)ncnc21
inactive: Potency [1] | Potency [2] | Potency [3] | Potency [4] | Potency [5]

Cn1nc(-c2ccccn2)nc2c(=O)n(C)c(=O)nc1-2
inactive: Potency [2] | Potency [3] | Potency [4] | Potency [5]
active: Potency [1] 1.69 µM

O=C1CSC2(C(=O)N(Cc3ccccc3F)c3ccccc32)N1c1ccc(F)cc1 (stereo not given)
inactive: Potency [1] | Potency [2] | Potency [3] | outcome [4] inactive [at 12.7 µM] | Potency [5]

Cc1ccc(CN(C(=O)COc2cccc(Cl)c2)c2ccccn2)o1
inactive: Potency [1] | Potency [2] | Potency [3] | Potency [4] | Potency [5]

COCCCn1c(=N)c(C(=O)NCc2cccnc2)cc2c(=O)n3cc(C)ccc3nc21
inactive: Potency [1] | Potency [2] | Potency [3] | Potency [4] | Potency [5]

Cn1cccc1C(=O)NC(=O)COC(=O)c1cc(S(=O)(=O)N2CCCCC2)ccc1Cl
inactive: Potency [1] | Potency [2] | Potency [3] | Potency [4] | Potency [5]

CCc1ccccc1C1=CC(=O)C[C@H](c2ccc(OC)cc2)C1
inactive: Potency [1] | Potency [2] | Potency [3] | Potency [4] | Potency [5]

COc1ccc(-c2oc3c4c2C(=O)OCCOC4CCC3)cc1 (stereo not given)
inactive: Potency [1] | Potency [2] | Potency [3] | Potency [4] | Potency [5]

Oc1ccc(NCc2ccccc2OCc2ccc(Cl)cc2)cc1
inactive: Potency [2] | Potency [3] | Potency [4] | Potency [5]
active: Potency [1] 75.7 µM
